# rRNA inh HTS – inhibits bacterial ribosomal RNA function over humanized ribosomes; E. coli WT GFP vs humanized-ribosome RFP mutants, fluorescence, 24 h; active compounds read low; DMSO median 0, no signal -100; GFP signal change (wild-type ribosome), % (concentration not given with the values); 350,000 tested, 1.6% active; AID 720706;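 active means significant combined selectivity score with lowered wild-type GFP, culture density cut under 30%, mutant RFP and density less affected; inactive means any of these conditions unmet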
# ADAM17 inh – ADAM17 inhibition, QFRET primary screen; 370,000 tested, 0.83% active; AID 720648; inhibition, % at 6.95 µM; recombinant ADAM17, EDANS/DABCYL FRET peptide cleavage;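 active means inhibition above the mean of compounds lying between control limits plus 3 SD, set per campaign, cut at about 8.5% in these data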;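 further: 0% = DMSO-only wells as the low control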
# ADAM10 inh – inhibitors of human ADAM10 | inhibition, % at 7 µM | O14672 | 370,000 tested, 0.62% active | recombinant ADAM10, EDANS/DABCYL FRET peptide cleavage, 3 h;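 active means inhibition above a per-campaign cutoff equal to the mean of compounds falling between control-based bounds plus 3 SD, cut at about 20% in these data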;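 further: 0% = DMSO wells while the 100% control is not disclosed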
# Target sequence (O14672 214-748 limits assumed): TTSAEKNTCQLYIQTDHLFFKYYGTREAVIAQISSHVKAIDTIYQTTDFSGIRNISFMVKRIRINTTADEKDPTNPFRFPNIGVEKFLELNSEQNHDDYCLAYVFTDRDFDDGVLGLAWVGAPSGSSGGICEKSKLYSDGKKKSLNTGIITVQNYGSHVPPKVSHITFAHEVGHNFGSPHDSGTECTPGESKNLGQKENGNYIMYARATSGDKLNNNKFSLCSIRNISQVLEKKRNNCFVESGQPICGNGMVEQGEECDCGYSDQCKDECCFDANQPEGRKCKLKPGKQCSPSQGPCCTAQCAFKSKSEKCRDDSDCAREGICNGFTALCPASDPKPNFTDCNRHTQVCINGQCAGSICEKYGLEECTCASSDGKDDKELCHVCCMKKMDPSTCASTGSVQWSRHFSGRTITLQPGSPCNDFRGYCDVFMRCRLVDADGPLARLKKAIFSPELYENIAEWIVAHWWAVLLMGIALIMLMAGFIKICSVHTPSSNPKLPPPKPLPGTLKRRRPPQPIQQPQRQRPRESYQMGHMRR
# KLK7 zymogen act – activates the human kallikrein-7 zymogen; P49862; purified proKLK7, EDANS-DABCYL substrate fluorescence; 100% is mature enzyme control, 0% vehicle; activation, % at 7 µM; 370,000 tested, 0.9% active; AID 652039;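 active means activation above the mean of all tested compounds plus 3 SD, computed per campaign excluding outliers beyond control limits, cut at about 13% in these data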
# FGF22 binding – FGF22 (human) thermal shift binding; recombinant FGF22 thermal shift, SYPRO orange fluorescence; percent of sucrose octasulfate shift, DMSO zero; activity (Tm shift, normalised), % at 9.99 µM; 340,000 tested, 1.5% active; AID 651658;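 active means mean Tm shift, scaled 0 neutral to 100 positive control, at about 1.3% or above, every replicate too, limit read from the data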
# Target sequence (Q9HCT0 whole entry, looked up): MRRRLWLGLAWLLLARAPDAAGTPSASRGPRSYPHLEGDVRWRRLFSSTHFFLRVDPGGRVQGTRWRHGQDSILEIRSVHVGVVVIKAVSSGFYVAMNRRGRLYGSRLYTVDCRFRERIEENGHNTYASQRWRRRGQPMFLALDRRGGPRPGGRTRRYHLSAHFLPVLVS
# ADAM10 confirm – confirmation of inhibitors of human ADAM10 | shares compounds with ADAM10 inh | ADAM10 QFRET peptide cleavage, EDANS fluorescence | inhibition, % at 6.95 µM | 2,100 tested, 1% active | AID 743208;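 active means inhibition above about 20% chosen separately for each screening run, limit read from the data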;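 further: 0% = DMSO wells and 100% = marimastat wells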
# ADAM17 counter – ADAM17 inhibition, counter-screen for ADAM10 exosite hits; ADAM17 QFRET peptide cleavage, EDANS fluorescence; AID 743214; inhibition, % at 6.95 µM; shares compounds with ADAM10 inh; 2,100 tested, 0.5% active;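 active means mean triplicate inhibition above the solvent-only control wells' mean plus 3 SD, cut at about 12% in these data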;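 further: 0% = DMSO wells and 100% = marimastat wells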
# * hit, by the source's call; · = no result given. Sampled rows, rich in hits. Any-hit rate of the full collection: about 3.8%.
SMILES,rRNA inh HTS,ADAM17 inh,ADAM10 inh,KLK7 zymogen act,FGF22 binding,ADAM10 confirm,ADAM17 counter
CO[C@H]1CN(C)C(=O)c2ccc(NC(C)=O)cc2OC[C@@H](C)N(C(=O)Cc2ccccn2)C[C@H]1C,0.0,·,·,·,-0.5,·,·
O=C(c1ccc([N+](=O)[O-])cc1[N+](=O)[O-])N1CCc2ccccc21,-0.4,0.1,-0.9,-0.1,0.1,·,·
COc1cccc(CNC(=O)C[C@H]2CC[C@H](NS(=O)(=O)c3ccccc3OC)[C@H](CO)O2)c1,-1.0,·,·,·,-0.2,·,·
COc1ccc(/C=C/C(=O)Nc2ccccc2C)cc1S(=O)(=O)N1CCOCC1,-12.4,-0.6,1.1,-0.3,0.2,·,·
COc1ccc(Cl)cc1NC(=O)C(C)OC(=O)c1ccc(NS(=O)(=O)c2ccc3[nH]c(=O)[nH]c3c2)cc1 (stereo unspecified),·,7.3,21.8*,0.8,·,5.4,1.3
CCOC(=O)C(Cc1ccnc2ccccc12)=NO,3.6,1.2,19.9*,0.2,0.2,-0.5,-0.5
Cc1ccc(NC(=O)c2cc(-c3ccco3)on2)cc1C,·,-18.4,-49.4,1.7,·,·,·
C=CCC[C@H](Cc1ccc(F)cc1)C(=O)OC[C@@H](Cc1c[nH]c2ccccc12)NC(=O)[C@H](CC=C)CC(=O)NCCO,-7.4,7.0,20.7*,-0.6,-0.4,3.8,0.4
COCCNC(=O)c1ccc2c(c1)NC(=O)CS2,·,-5.3,-4.3,0.4,·,·,·
CCn1c2ccccc2c2cc(NC(C)=O)ccc21,·,-3.0,-7.5,1.1,·,·,·
Cc1ccsc1/C=N/NC(=O)c1nnn(-c2nonc2N)c1CN(C)c1ccccc1,9.3,6.8,21.8*,-1.9,-0.1,1.8,0.9
CC(C)c1ccc(C(=O)NCCCNC(=O)c2cnccn2)cc1,7.9,-0.6,50.6*,-0.7,0.0,-0.2,-0.3
C[C@H]1CN([C@@H](C)CO)C(=O)c2cc(Br)cnc2O[C@H]1CN(C)C(=O)C1CCOCC1,2.6,·,·,·,0.0,·,·
C[C@H](CO)N1C[C@H](C)[C@@H](CN(C)C(=O)Nc2ccc3c(c2)OCO3)Oc2ccc(NC(=O)Nc3cccc4ccccc34)cc2CC1=O,-4.3,·,·,·,-0.1,·,·
C=CCC[C@@H](Cc1ccc(F)cc1)C(=O)OC[C@H](Cc1c[nH]c2ccccc12)NC(=O)[C@H](CC=C)CC(=O)NCCO,1.4,8.1,22.0*,-0.6,0.1,5.9,1.0
CO[C@H]1CN(C)C(=O)c2ccc(NS(C)(=O)=O)cc2OC[C@@H](C)N(CC2CCOCC2)C[C@H]1C,4.6,·,·,·,0.1,·,·
COCC(=O)N(C)C[C@@H]1Oc2cc(-c3ccc(OC)cc3)ccc2S(=O)(=O)N([C@H](C)CO)C[C@H]1C,-3.9,·,·,·,0.4,·,·
CCOc1ccc(NC(=O)c2ccc(CN3CCc4ccccc4C3)cc2)cc1,9.5,7.8,20.4*,-0.1,·,10.8,5.0
CCOC(=O)c1ccc(NC(=O)c2ccc(NS(C)(=O)=O)cc2)cc1,·,3.1,21.2*,0.3,·,0.1,0.4
COc1ccccc1NC(=O)Cc1csc(NC(=S)Nc2ccc(C)cc2)n1,·,4.0,33.0*,-1.3,·,6.0,2.2
COc1ccc(NC(=O)CN(C)C(=O)c2cn(-c3ccccc3)nc2-c2ccc(OC)cc2)cc1,·,7.1,25.7*,0.8,0.0,0.5,0.5
CCCNC(=O)Nc1ccc2c(c1)C(=O)N(C)C[C@@H](OC)[C@H](C)CN(Cc1ccccc1)[C@@H](C)CO2,-2.5,·,·,·,·,·,·
CCC(=O)N[C@@H]1C=C[C@@H](CC(=O)NCCN2CCCCC2)O[C@@H]1CO,-2.9,·,·,·,-0.2,·,·
O=C(COC(=O)/C=C/c1cccc(Cl)c1)Nc1ccc(N2CCOCC2)cc1,13.8,-4.8,-4.7,0.0,0.3,·,·
O=C(NCCCCCNC(=O)c1ccccn1)c1ccccn1,19.0,-1.8,-5.8,0.1,0.3,·,·
SMILES,rRNA inh HTS,ADAM17 inh,ADAM10 inh,KLK7 zymogen act,FGF22 binding,ADAM10 confirm,ADAM17 counter
C=CCC[C@@H](Cc1ccc(F)cc1)C(=O)OC[C@@H](NC(=O)[C@@H](CC=C)CC(=O)N[C@@H](CO)Cc1ccccc1)C(C)(C)C,14.6,7.2,20.6*,0.5,-0.6,4.8,0.8
O=C1OCCN1C(=O)[C@H]1[C@H](c2ccc([N+](=O)[O-])cc2)C(c2cccc(Cl)c2)=NN1c1ccccc1,9.3,17.2*,42.0*,-1.4,-0.1,13.2,4.9
CC=Cc1ccc2n(c1=O)C[C@H]1[C@H](CO)[C@@H](C(=O)NC3CCCC3)N(CCC)[C@@H]21 (mixture of isomers),1.0,·,·,·,·,·,·
CC(C)C[C@H](NC(=O)c1nc[nH]c1C(=O)NCc1ccccc1)C(=O)OC(C)(C)C,-9.8,8.3,21.8*,0.1,-0.7,5.1,1.3
Cc1ccc(NC(=O)CN(C)C(=O)Cc2ccc(Cl)cc2Cl)cc1,2.2,5.8,30.0*,-0.3,-0.5,0.8,0.3
O=C1OCCN1C(=O)[C@H]1[C@H](c2ccc([N+](=O)[O-])cc2)C(c2ccccc2)=NN1c1ccccc1,16.3,8.0,23.7*,-0.3,0.0,6.8,2.7
C[C@@H](c1ccccc1)N1C[C@H](COCc2ccccc2)Oc2cc(N3CC[C@H](O)C3)ccc2S1(=O)=O,-12.6,7.3,21.4*,-0.5,0.5,6.8,1.9
O=C(Nc1ccn(Cc2ccccc2F)n1)c1ccc(COc2ccc(Br)cc2)cc1,·,3.3,19.9*,-0.4,·,4.9,0.6
O=C(NNc1nc2c(F)cccc2s1)C1COc2ccccc2O1 (stereo unspecified),-52.2,1.6,8.5,-0.1,-0.4,·,·
O=C(CSc1ccc(-c2ccc(Cl)cc2)nn1)N1CCCc2ccccc21,-20.2,4.8,6.2,0.3,-0.8,·,·
CC(=O)Nc1ccc(S(=O)(=O)Oc2ccccc2N2CCCCC2)cc1,59.8,7.6,22.6*,0.7,-0.2,1.7,-0.1
S=c1[nH]nc(CSc2nc3ccccc3s2)n1Cc1ccccc1,·,0.7,21.9*,-0.1,·,-1.1,0.3
CS(=O)(=O)c1ccc2nc(NC(=O)Nc3ccccc3F)sc2c1,-5.4,-2.3,1.8,-1.0,0.1,·,·
CC(C)NC(=O)c1onc(CSc2cccc3ccccc23)c1C(=O)O,-38.5,-3.9,85.5*,-0.4,1.0,-0.8,0.6
C=C(C)COc1ccc(-c2[nH]ncc2Oc2ccc(OC)cc2)c(O)c1,-57.2,7.2,21.3*,0.0,0.0,12.1,3.6
Cc1cc(S(=O)(=O)N(Cc2ccc(C(C)C)cc2)CC2CCCO2)ccc1-n1cnnn1 (stereo unspecified),-21.2*,5.0,23.8*,-0.2,·,5.2,1.2
CCOc1ccc(/C=N/NC(=O)Cc2csc(Nc3cccc(C(F)(F)F)c3)n2)c(OCC)c1,3.8,8.2,20.4*,-2.3,·,12.1,3.5
O=C(N[C@H]1CC[C@@H](CCNC(=O)C2CCC2)O[C@H]1CO)c1ccncc1,-1.4,·,·,·,-0.1,·,·
CCc1cccc(N=c2c([N+](=O)[O-])nn(-c3ccc(Cl)cc3)n2O)c1,-24.7,-0.3,-2.0,-0.2,0.2,·,·
C[C@H](CO)N1C[C@H](C)[C@@H](CN(C)CC2CCCC2)Oc2cc(C3=CCCCC3)ccc2S1(=O)=O,-0.6,·,·,·,-0.1,·,·

# Compound activity as filed in PubChem BioAssay.
